The values below come from PubChem BioAssay (Tox21).

The nature of experiment [1]: qHTS assay to identify small molecule agonists of the vitamin D receptor (VDR) signaling pathway - cell viability counter screen (AID 743224; active = well fitted curve in the direction sought with a large enough effect in the repeat runs; an effect the other way counts as inactive or inconclusive; also: nearly all actives have a fitted effect of over 50% in size; also: potency is read from the fitted curve at half-maximal effect). The method, boiled down: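 VDR-bla cells were preincubated 4 h at 37C/5% CO2, then exposed to compounds for 16 h. After the 2 h room-temperature bla FRET read, CellTiter-Glo was added to the same wells and luminescence read after 30 min.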

Experiment [2] is described as follows: qHTS assay to identify small molecule antagonists of the vitamin D receptor (VDR) signaling pathway - cell viability counter screen (AID 743225; active = well fitted curve in the direction sought with a large enough effect in the repeat runs; an effect the other way counts as inactive or inconclusive; also: nearly all actives have a fitted effect of over 50% in size; also: potency is read from the fitted curve at half-maximal effect). The essentials: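 Cytotoxicity counter screen read by CellTiter-Glo luminescence (30 min, room temperature) in the same wells as the VDR-bla antagonist readout. HEK 293T VDR-UAS-bla cells had 16 h at 37C with compound and 3 nM (final) 1-alpha,25-dihydroxyvitamin D3, then 2 h with FRET substrate.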

The nature of experiment [3]: qHTS assay to identify small molecule agonists of the NFkB signaling pathway - cell viability counter screen (AID 1159515). Also: series mostly up to about 61 µM; % is scaled to controls: 0 for no effect and ±100 for the full control effect; nearly all actives have a fitted effect of over 55% in size. The essentials:
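NFkB-bla ME-180 cells, 2,000/well, were plated overnight at 37 C, 5% CO2, then exposed to compounds in DMSO for 5 hr. After the bla FRET read, CellTiter-Glo was added to the same wells; luminescence was read after 30 min at room temperature.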
(Quantitative high-throughput screening tests each substance at several concentrations.)

Experiment [4] can be described thus: qHTS assay to identify small molecule agonists of the endoplasmic reticulum stress response signaling pathway (AID 1159516; active = well fitted activation curve with a large enough effect in the signal ratio in the repeat runs, not every such curve was filed as active; the % refers to the signal ratio; also: % is scaled to controls: 0 for no effect and ±100 for the full control effect). The method, boiled down:
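CellSensor ESRE-bla HeLa cells, carrying a beta-lactamase reporter driven by the ER stress response element, were plated overnight and exposed to compounds for 5 hr at 37 C. Reporter activity was read as FRET substrate fluorescence after 2 hr at room temperature.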

A short description of experiment [5]: qHTS assay to identify small molecule agonists of the endoplasmic reticulum stress response signaling pathway - cell viability counter screen (AID 1159517). Also: series mostly up to about 61 µM; % is scaled to controls: 0 for no effect and ±100 for the full control effect; nearly all actives have a fitted effect of over 50% in size. The method, boiled down: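 Cells, HeLa ESRE-bla; density, 1,500/well; dosing, 5 hr at 37 C, 5% CO2; readout, CellTiter-Glo luminescence after 30 min RT.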
Experiment [6] can be described thus: qHTS assay to identify small molecule antagonists of the retinoid-related orphan receptor gamma (ROR-gamma) signaling pathway - cell viability counter screen (AID 1159520; active = well fitted curve in the direction sought with a large enough effect in the repeat runs; an effect the other way counts as inactive or inconclusive; also: % is scaled to controls: 0 for no effect and ±100 for the full control effect; nearly all actives have a fitted effect of over 50% in size). The method, boiled down: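 Cytotoxicity was read from cellular ATP (CellTiter-Glo luminescence) after 16 hr at 37 C with 1 uM doxycycline induction. The inducer was added 2 hr after compound transfer to Tet-on ROR gamma CHO cells.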

The target of experiment [7] is Nuclear receptor ROR-gamma (Homo sapiens) (UniProt P51449). In words: qHTS assay to identify small molecule antagonists of the retinoid-related orphan receptor gamma (ROR-gamma) signaling pathway (AID 1159521; active = well fitted curve in the direction sought with a large enough effect in the repeat runs; an effect the other way counts as inactive or inconclusive; also: nearly all actives have a fitted effect of over 50% in size; also: potency is read from the fitted curve at half-maximal effect). The method, boiled down: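 Antagonist read-out: drop in luminescence (ONE-Glo) from an RORE-LUC reporter in CHO cells with doxycycline-inducible ROR-gamma; 2 hr compound pretreatment, 1 uM doxycycline, 16 hr incubation at 37 C.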

A short description of experiment [8]: qHTS assay to identify small molecule agonists of the AP-1 signaling pathway - cell viability counter screen (AID 1159525). Also: nearly all actives have a fitted effect of over 55% in size. The essentials:
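Luminescent ATP readout (Cell Titer Glo, 30 min RT), normalised to DMSO and tetra n-octyl ammonium bromide controls. Cells were ME-180 AP-1-bla in 0.5% dialyzed FBS Opti-MEM, with a 5 h, 37 °C compound exposure.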

Experiment [9] can be described thus: qHTS assay to identify small molecule agonists of the AP-1 signaling pathway (AID 1159526). Also: % is scaled to controls: 0 for no effect and ±100 for the full control effect.
In experiment [10] the target is Retinoic acid receptor RXR-alpha (Homo sapiens) (UniProt P19793). In words: qHTS assay to identify small molecule agonists of the RXR signaling pathway (AID 1159527). Also: nearly all actives have a fitted effect of over 35% in size. Also: potency is read from the fitted curve at half-maximal effect. As to activation: % is scaled to controls: 0 for no effect and ±100 for the full control effect. The essentials: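 Agonist-mode beta-lactamase reporter assay: HEK 293T RXR-alpha-UAS-bla cells treated 16 hr at 37 C with compounds, 9-cis retinoic acid as positive control. LiveBLAzer FRET substrate, 405 nm excitation, 460/530 nm emission.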

Structures are written as SMILES. Values joined by “and” are separate entries in the source; they are usually repeats but may differ in a detail not shown here. Identical values can stand only once. Records with an inconclusive call do not appear. Some structures have more than one record in an assay (separate samples or runs), and their calls can disagree. Active and inactive are the calls of the source. Unless noted, calls follow the shape of the full dose curve.

Sequence of Retinoic acid receptor RXR-alpha (Homo sapiens) (P19793 whole entry, looked up): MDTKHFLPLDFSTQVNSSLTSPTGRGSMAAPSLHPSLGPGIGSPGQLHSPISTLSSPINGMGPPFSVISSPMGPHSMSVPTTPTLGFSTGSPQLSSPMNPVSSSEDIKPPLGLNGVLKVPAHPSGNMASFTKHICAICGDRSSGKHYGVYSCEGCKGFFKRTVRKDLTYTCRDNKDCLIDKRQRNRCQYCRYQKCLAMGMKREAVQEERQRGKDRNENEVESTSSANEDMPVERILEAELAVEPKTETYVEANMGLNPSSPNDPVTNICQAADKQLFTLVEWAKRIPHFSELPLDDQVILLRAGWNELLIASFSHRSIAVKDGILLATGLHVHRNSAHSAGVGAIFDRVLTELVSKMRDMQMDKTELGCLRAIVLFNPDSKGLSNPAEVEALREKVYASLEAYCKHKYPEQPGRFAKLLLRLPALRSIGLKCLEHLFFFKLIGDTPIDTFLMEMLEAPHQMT

As to `COC(=O)/C=C\C(=O)OC`, the Potency result in [1], in experiment [2], in [3], in [4], in experiment [5] and in experiment [6] was “inactive” each time. The Potency result in [7], in experiment [8] and in experiment [10] was “inactive” each time. Also, the outcome in [9] was inactive.

For `NCCNCCNCCN`, the Potency result in experiment [1], in experiment [2], in [3], in [4], in experiment [5] and in experiment [6] was “inactive” throughout. Further, the Potency entry in experiment [7], in [8] and in experiment [10] was “inactive” each time. Besides, the molecule was classed as inactive in experiment [9].

`C[Si](C)(C)N[Si](C)(C)C`: the Potency entry in experiment [1], in [2], in experiment [3], in [4], in experiment [5] and in experiment [6] was “inactive” throughout. The Potency entry in [7], in experiment [8] and in experiment [10] was “inactive” in each case. In addition, the call in experiment [9] was inactive.

For `CCCCCCCCCCCCCC(=O)O`, the Potency result in [1], in experiment [2], in [3], in experiment [4], in [5] and in [6] was “inactive” in each case. Besides, the Potency result in [7], in [8] and in experiment [10] was “inactive” in each case. Also, in [9], the outcome was inactive.

Take `Cc1ncc(CO)c(CO)c1O`: the Potency entry in [1], in experiment [2], in experiment [3], in experiment [4], in experiment [5] and in experiment [6] was “inactive” throughout. Moreover, the Potency result in experiment [7], in [8] and in experiment [10] was “inactive” throughout. For the same molecule, the outcome in [9] was inactive.

Turning to `COc1c(Cl)ccc(Cl)c1C(=O)O`, the Potency entry in experiment [1], in [2], in experiment [3], in experiment [4], in experiment [5] and in experiment [6] was “inactive” throughout. The Potency entry in experiment [7], in experiment [8] and in experiment [10] was “inactive” in each case. For the same molecule, the call in experiment [9] was inactive.

With `CCCCC(CC)COC(=O)c1ccc(C(=O)OCC(CC)CCCC)cc1` (stereo unspecified), the Potency entry in [1], in experiment [2], in experiment [3], in [4], in experiment [5] and in experiment [6] was “inactive” each time. In addition, the Potency entry in experiment [7], in experiment [8] and in experiment [10] was “inactive” in each case. The result in experiment [9] was inactive.

For `CC(C)(C)NC[C@H](O)COc1nsnc1N1CCOCC1`, the Potency entry in [1], in experiment [2], in [3], in experiment [4], in [5] and in [6] was “inactive” in each case. The Potency entry in [7], in experiment [8] and in experiment [10] was “inactive” in each case. In addition, the outcome in experiment [9] was inactive.

Turning to `O=C(NCC1CCCCN1)c1cc(OCC(F)(F)F)ccc1OCC(F)(F)F` (stereo unspecified), the Potency entry in [1], in experiment [2], in [3], in experiment [4], in experiment [5] and in experiment [6] was “inactive” in each case. For the same molecule, the Potency result in experiment [7], in [8] and in experiment [10] was “inactive” in each case. For the same molecule, the outcome in experiment [9] was inactive.

In the case of `COc1ccc(N)c(OC)c1`, the Potency result in [1], in [2], in [3], in experiment [4], in experiment [5] and in experiment [6] was “inactive” in each case. The Potency entry in experiment [7], in experiment [8] and in experiment [10] was “inactive” each time. Besides, the molecule was classed as inactive in experiment [9].

For `O=C(Cl)c1ccc(C(=O)Cl)cc1`, the Potency result in [1], in [2], in experiment [3], in experiment [4], in experiment [5] and in [6] was “inactive” each time. Besides, the Potency result in experiment [7], in experiment [8] and in experiment [10] was “inactive” each time. Moreover, the result in experiment [9] was inactive.

Take `CN=C(NC#N)NCCSCc1nc[nH]c1C`: the Potency result in [1], in experiment [2], in experiment [3], in [4], in [5] and in experiment [6] was “inactive” throughout. The Potency entry in experiment [7], in experiment [8] and in experiment [10] was “inactive” in each case. The result in experiment [9] was inactive.

With `O=C1C(N(CO)C(=O)NCO)N(CO)C(=O)N1CO` (stereo unspecified), the Potency entry in experiment [1], in experiment [3], in experiment [4], in experiment [5], in experiment [6] and in [7] was “inactive” throughout. Further, the Potency result in experiment [8] and in experiment [10] was “inactive” each time. Also, the outcome in experiment [9] was inactive.

With `COC(=O)OC`, the Potency result in experiment [1], in experiment [3], in experiment [4], in [5], in experiment [6] and in experiment [7] was “inactive” each time. The Potency result in experiment [8] and in [10] was “inactive” throughout. Moreover, the result in experiment [9] was inactive.

On to `O=C1CCCCCCCCCCC1`, for which the Potency entry in experiment [1], in experiment [2], in [3], in experiment [4], in experiment [5] and in experiment [6] was “inactive” in each case. Besides, the Potency entry in experiment [7], in [8] and in [10] was “inactive” throughout. In experiment [9], the molecule was called inactive.

For the molecule `NC1CCCCC1N` (stereo unspecified), the Potency result in [1], in [2], in [3], in experiment [4], in experiment [5] and in [6] was “inactive” throughout. The Potency entry in experiment [7], in [8] and in experiment [10] was “inactive” each time. In addition, in experiment [9], the molecule was called inactive.

For the molecule `CCCCCCCCCCCC(=O)N(C)CC(=O)O`, the Potency result in [1], in experiment [2], in experiment [3], in experiment [4], in [5] and in experiment [6] was “inactive” in each case. The Potency result in [7] and in [8] was “inactive” throughout. Moreover, the activation in [9] was -13.8% [at 6.97 µM] (inactive); in [10], 1.89% [at 6.98 µM] (inactive).

Regarding `Brc1ccc(Oc2ccc(Br)cc2)cc1`, the Potency entry in [1], in experiment [2], in experiment [3], in experiment [4], in experiment [5] and in [6] was “inactive” in each case. Moreover, the Potency result in experiment [7] and in experiment [8] was “inactive” each time. In addition, the call in experiment [9] was inactive.

As to `O=Cc1ccc(CO)o1`, the Potency result in experiment [1], in experiment [2], in experiment [3], in experiment [4], in experiment [5] and in experiment [6] was “inactive” each time. Further, the Potency result in experiment [7], in [8] and in [10] was “inactive” each time. Besides, in experiment [9], the result was inactive.

As to `CS(=O)(=O)c1ccc(Cl)cc1`, the Potency result in [1], in experiment [2], in experiment [3], in experiment [4], in experiment [5] and in experiment [6] was “inactive” throughout. Besides, the Potency result in experiment [7], in [8] and in experiment [10] was “inactive” throughout. In addition, the result in [9] was inactive.

Turning to `CCCCCCC(=O)O`, the Potency result in experiment [1], in [2], in [3], in [4], in [5] and in [6] was “inactive” throughout. Further, the Potency entry in experiment [7], in experiment [8] and in experiment [10] was “inactive” each time. The molecule was classed as inactive in experiment [9].

For the molecule `CC(CN1c2ccccc2Sc2ccccc21)N(C)C` (stereo unspecified), the Potency in experiment [1] was 49.5 µM (active) and 43.6 µM (active); in experiment [2] it was 21.9 µM (active); in [7], 24.6 µM (active) and 54.5 µM (active). The Potency entry in experiment [3], in experiment [4], in experiment [5], in experiment [6], in experiment [8] and in experiment [10] was “inactive” each time.

For the molecule `CCCOC(=O)NCCCN(C)C`, the Potency result in experiment [1], in experiment [2], in experiment [3], in experiment [4], in experiment [5] and in experiment [6] was “inactive” throughout. Also, the Potency entry in [7] and in [8] was “inactive” each time. Besides, the outcome in experiment [9] was inactive. The Potency in experiment [10] is 21.9 µM (active) and inactive.
